HSF1 inhib – HSF1 inhibition. NIH3T3-HGL HSE-luciferase, MG132-induced, luminescence 8 h; stronger effect = lower value. activity change, negative = inhibition, % at 7.5 µM (by protocol). 300,000 compounds, 0.77% hits;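 active = more than half of replicate wells show activity change below -50%, luminescence cut by over half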;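 also: luciferase reports HSF-1 transcriptional activity via heat shock element; 0% = median of DMSO wells and -100% = zero luminescence signal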
NR0B1 inh – NR0B1 (DAX1) inhibition | P51843 | HEK293 Gal4-DAX1 luciferase reporter, luminescence | inhibition, % at 6.75 µM | 340,000 compounds, 0.99% hits | AID 504766;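 active = inhibition above the mean over all tested compounds plus 3 SD, cut at about 4.2% in these data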;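 also: 0% = DAX1-transfected cells with DMSO and 100% = empty-vector control cells with DMSO; inhibition shows as a rise in luminescence from relieved DAX1 repression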
Target sequence (P51843 207-470 limits assumed): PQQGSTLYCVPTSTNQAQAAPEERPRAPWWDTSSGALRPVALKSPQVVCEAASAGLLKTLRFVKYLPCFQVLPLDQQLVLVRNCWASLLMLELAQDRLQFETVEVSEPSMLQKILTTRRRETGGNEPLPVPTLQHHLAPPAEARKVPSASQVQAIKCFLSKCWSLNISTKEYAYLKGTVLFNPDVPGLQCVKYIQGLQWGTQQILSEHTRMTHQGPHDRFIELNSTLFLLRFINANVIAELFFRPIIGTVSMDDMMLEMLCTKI
AHR activator – human AHR activation; P35869; AHR-responsive luciferase reporter cells, luminescence; activation, % at 5 µM; 320,000 compounds, 2.5% hits; in the data active = activation above about 47%;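 also: 0% = vehicle wells and 100% = reference agonist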
HSP90 inh – blocks HSP90-mediated luciferase refolding in reticulocyte lysate | Rabbit reticulocyte lysate, luciferase refolding luminescence, 3 h | inhibition, % at 5.6 µM | 290,000 compounds, 0.91% hits;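 active = inhibition above the screen-wide mean plus 3 SD, computed separately per campaign, cut at about 16% in these data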;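 also: 0% = DMSO wells and 100% = 60 µM geldanamycin wells; inhibitors lower the luminescence because luciferase stays unfolded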
HSF-1 act – increases HSF-1 driven luciferase reporter signal. NIH3T3-HGL HSF-1 luciferase reporter, MG132, 8 h; 100% = twice DMSO control signal. activation, % at 9 µM. 300,000 compounds, 1.7% hits;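 active = mean replicate activation of at least 50% with a set share of replicates each reaching 50%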;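 also: 0% = median of the neutral control wells and 100% = twice that signal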
FXN GAA850 act – frataxin GAA850 promoter activation. activation, % at 6 µM. 360,000 compounds, 0.56% hits. HEK293 lucGAA850 FXN promoter luciferase reporter, 24 h; percent of 10 µM SAHA response;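 active = activation above the average of all compounds screened plus 3 SD, cutoff fixed separately per campaign, cut at about 7.5% in these data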;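 also: 0% = DMSO wells and 100% = 10 µM SAHA wells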
Starred values were filed as active, the others as inactive; · = not tested or not shown. The list is not random: actives were taken first. Their share in the collection is about 5.9%.

SMILES	HSF1 inhib	NR0B1 inh	AHR activator	HSP90 inh	HSF-1 act	FXN GAA850 act
CCCCn1c(SCC(=O)NCCOC)nc2ccc(N3CCOCC3)cc2c1=O	-5	4.8*	25	1	33	2
COc1ccccc1C1Nc2cccc3cccc(c23)N1	-2	0	60*	5	9	3
O=C(Nc1ccc2c(c1)CCC2)c1ccccc1Br	22	7.6*	1	6	54*	5
Cc1ccc(/C=N/NC(=S)NCCc2ccccc2)s1	22	0	25	-4	25	0
O=C(c1cc2cc(Cl)ccc2[nH]1)N1CCc2ccccc2C1	16	1	31	1	21	2
Cc1c(CCOC(=O)CC23CC4CC(CC(C4)C2)C3)sc[n+]1CC(=O)c1ccc(Br)cc1	-1	1	-1	6	6	4
O=C(O)c1cc(-c2c[nH]c3ccccc23)nc2ccc3ccccc3c12	-68*	0	25	2	-75	3
C[C@H](NC(=O)C1CC(=O)N(c2ccc(F)cc2)C1)C(=O)N1CCCCC1 (stereo partly specified)	-5	0	4	-2	-13	2
COc1ccc(-c2cc3c(=O)n(CC(=O)NCc4ccc(Cl)cc4)ncn3n2)cc1	0	1	3	3	6	1
C[C@@H]1CN([C@@H](C)CO)C(=O)CCCn2nncc2CO[C@@H]1CN(C)S(=O)(=O)c1ccccc1C#N	·	0	·	·	·	-2
COc1ccc(NC(=O)CCSc2ccc(F)cc2)cc1	22	4.2*	9	-1	55*	3
COC(=O)c1ccccc1Sc1ncnc2onc(C)c12	72	0	1	6	86*	-2
O=C(CCCN1C(=O)/C(=C\c2ccccc2)SC1=S)Nc1ccc(C(=O)O)cc1	-6	1	-3	9	-2	-1
COc1ccc(CCN(C)S(=O)(=O)c2ccc(Cl)nc2)cc1OC	-4	0	5	1	5	3
CN(C)c1ccc(NS(=O)(=O)c2cc3c4c(c2)CC(=O)N4CCC3)cc1	-34	0	0	-4	-27	-1
COc1ccc(NC(=O)C2CC2)cc1OC1CCCC1	-4	3	11	1	16	-1
COc1cc(NC(=O)Cn2ccsc2=N)c(C)cc1[N+](=O)[O-]	-5	1	0	-4	-6	-1
CNCc1c(OCc2ccccc2F)ccc2ccccc12	-71*	-1	11	1	-76	-6
C/C(N)=C(/C#N)C(=O)CSc1cc(Cl)ccc1Cl	11	0	9	-4	-8	1
Cc1ccc(NC2=CC(=O)C(=O)c3ccccc32)cc1	68	0	2	14	80*	3
O=C1c2ccccc2CN2C(=O)c3ccccc3CN12	-3	1	0	3	-12	0
CC(C)c1ccc(N=C2NN=C(c3cccs3)CS2)cc1	0	7.2*	18	9	-19	5
COc1cccc(-c2nc(=S)c3c(n2Cc2ccco2)CCCC3)c1	114	1	24	1	124*	0
COc1ccc(C(=O)N[C@H](C(=O)NCCCSc2ccccc2)C(C)C)cc1	·	7.8*	7	·	·	-2
CCOC(=O)c1[nH]c2cc3c(cc2c1NC(=O)CN1CC(C)CC(C)C1)OCO3 (stereo unspecified)	-9	0	56*	-4	-15	-1
SMILES	HSF1 inhib	NR0B1 inh	AHR activator	HSP90 inh	HSF-1 act	FXN GAA850 act
CC1(C(=O)Nc2cccc(C(F)(F)F)c2)Cc2c(-c3ccccc3)ccnc2O1 (stereo unspecified)	·	·	·	·	·	0
Oc1ccc(/C=N/N2CCCCC2)c(O)c1O	-2	0	2	2	4	0
CS(=O)(=O)N(CC(=O)NCC1CCCO1)c1cc(Cl)ccc1Cl (stereo unspecified)	18	1	2	4	54*	4
Cc1cccc(C(=O)Nc2cccc(-c3cnc4ccccc4n3)c2)c1	0	2	2	1	5	1
COc1ccccc1NC(=O)c1oc2ccc(C)cc2c1C	20	1	60*	-1	25	2
O=C(COc1ccc(Cl)cc1Cl)NCCN1CCCC1	·	3	·	·	·	0
O=Cc1ccc(OCc2cccc(C(F)(F)F)c2)cc1O	0	7.2*	1	-4	17	0
COc1ccc(C(=O)Nc2ccnn2C2CCN(CCC(C)c3ccc(C)o3)CC2)cc1 (stereo unspecified)	6	0	-1	1	16	-3
N#CC(c1ccccc1O)N1N=C(c2ccccc2)CC1c1ccccc1 (stereo unspecified)	17	4	17	2	40	8.2*
CCOC(=O)N/N=C\c1ccc(OC/C=C/c2ccccc2)c(OC)c1	32	0	34	-1	12	-1
Cc1ccc(S(=O)(=O)N(C)C)cc1NC(=O)C(C)OC(=O)CC1CC2CCC1C2 (stereo unspecified)	·	0	·	·	·	1
CC(=O)Nc1ccc(NC(=O)C2CCCCC2C(=O)O)cc1 (stereo unspecified)	-5	1	-2	0	-1	0
Cc1cccc(NC(=O)c2ccccc2Br)n1	0	2	62*	·	12	2
Nc1ccc2nn(-c3cccc4ccccc34)nc2c1	2	0	48*	0	12	-4
Cc1ccc2c(c1)c1c3n2CCN(CC(N)=O)C3CCC1 (stereo unspecified)	-6	0	15	-3	-1	1
CCn1c(C)csc1=NC(=O)c1ccccc1	12	0	61*	-2	32	-1
COC(=O)c1ccc2c(=O)n(CC3CCCO3)c(SCC(=O)Nc3ccccc3OC)nc2c1 (stereo unspecified)	28	0	-1	4	55*	-2
O=C(Cn1nc(-c2ccccc2)ccc1=O)N1CCOCC1	0	0	0	-2	4	-2
Cc1ccc(-c2[nH]c3ccccc3c2C(C[N+](=O)[O-])c2ccco2)cc1 (stereo unspecified)	28	0	43	1	70*	0
CCCCSc1nc(C(=O)O)cc(=O)[nH]1	-7	1	-3	-2	-11	-1
Cc1ccsc1C(=O)OCC(=O)Nc1ccc(Cl)cn1	·	1	1	·	·	1
COCCn1c(-c2ccc(Cl)cc2)cnc1SCC(=O)NCc1cccs1	·	-1	0	5	·	-5
COc1ccc(CNC(=O)[C@H](C)NC(=O)C2CCN(C(=O)[C@@H](N)Cc3ccccc3)CC2)cc1	3	6.1*	1	-1	2	-1
CCCN(CCC)C1Sc2ccc(C(=O)OC)cc2NC1=O (stereo unspecified)	-2	1	1	1	15	-1
CCOP(=O)(OCC)C(NC(=O)c1ccc(OC)cc1)c1ccccc1 (stereo unspecified)	-5	4.3*	3	-2	-20	-2

Source: PubChem (several laboratories)
